The results in this text go back to PubChem BioAssay.

Experiment [1] can be described thus: rapamycin-like changes in RPL19A-GFP expression – cell-based, S. cerevisiae, multiplex flow cytometry, primary screen (AID 1862; in the data active = percent of DMSO control GFP below about 86%;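 also: lower values mimic rapamycin by blocking the RPL19A rise seen in DMSO cells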). The note with it: S. cerevisiae RPL19A-GFP strain, flow cytometry fluorescence, 3 h; at 10 µM; stronger effect = lower value.
Experiment [2] in a line: TOR pathway GLN3 branch reporter MEP2-GFP changes – S. cerevisiae, multiplex flow cytometry, primary screen (AID 1867;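 active = GFP response, as percent of the DMSO control, above the screen-wide mean plus 3 SD, about 139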;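 also: median GFP channel fluorescence of barcode-gated MEP2-GFP cells measured by flow cytometry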). The note with it: S. cerevisiae MEP2-GFP strain, 3 h, at 10 µM, stronger effect = higher value, 100% means same as DMSO wells.
Experiment [3] can be described thus: TOR pathway RTG branch CIT2 reporter changes – S. cerevisiae, GFP fusion, multiplex flow cytometry, primary screen (AID 1870;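 active = percent response above a set limit, the screen-wide mean plus 3 SD, cut at about 130% in these data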;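 also: barcoded CIT2-GFP strain pooled with four other GFP strains with rapamycin as positive control; median GFP fluorescence per well over plate mean of DMSO wells so 100% = DMSO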). The note with it: S. cerevisiae CIT2-GFP expression, 3 h, at 10 µM, stronger effect = higher value.
A short description of experiment [4]: TOR pathway LAP4-GFP level changes – S. cerevisiae, multiplex flow cytometry, primary screen (AID 1873;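 active = GFP signal, as percent of the solvent control, above the screen mean plus 3 SD, about 149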). Conditions: S. cerevisiae LAP4-GFP expression, 3 h, at 10 µM, stronger effect = higher value.
The nature of experiment [5]: yeast AGP1-GFP level changes, GLN3 branch – cell-based, multiplex flow cytometry, S. cerevisiae, primary screen (AID 1887;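 active = GFP signal above the screen-wide mean plus 3 SD, that is over about 124.5% of the solvent control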;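 also: AGP1-GFP fusion strain of S. cerevisiae within a five-strain barcoded multiplex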). The note with it: 3 h, at 10 µM, stronger effect = higher value.
The nature of experiment [6]: reduced mouse 2C T cell binding to pMHC/ICAM-1 vesicles – MLPCN validation set, flow cytometry, LFA-1/ICAM-1 modulator project, pilot screen (AID 2523;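 active = response below a set limit, under 55% cells CD8-positive and vesicle-bound, and CD8 cells' 90th-percentile brightness under 279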;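 as to vesicle binding response: mean PE anti-B7-1 fluorescence of CD8+ cells relative to row control; 100% = QL9-loaded vesicles with DMSO vehicle in the same plate row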). The note with it: 2C mouse CD8+ T cells, at 7 µM, stronger effect = lower value; double positive events: measured here: CD8+/vesicle+ event percentage.
For experiment [7], the target named is Integrin beta-1 (Homo sapiens) + Integrin alpha-4 (Homo sapiens) (UniProt P13612+P05556). As to the kind of experiment: alpha4beta1 integrin LIBS antibody binding reduction – U937 cells, HUTS-21 mAb, flow cytometry, validation set, VLA-4 allosteric modulator project, pilot screen (AID 2674;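 active = inhibition above 50%, about 3 SD of the validation set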;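 also: antibody binding induced by the VLA-4 ligand LDV present at three times its Kd; 0% = LDV ligand with antibody and no compound and 100% = antibody without LDV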). The note with it: HUTS-21 LIBS mAb binding, at 6.7 µM, stronger effect = higher value, binding induced by LDV ligand.

The nature of experiment [8]: calorie-restriction mimetic ROS inhibitors, yeast – validation compound set, pilot screen (AID 2706;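 active = superoxide response below 65% of plate, a cut near 3 SD across the whole screen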;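 also: yeast exposed to compound for one week at 30 degrees C before staining; 100% = mean of all compound wells on the same plate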). The note with it: S. cerevisiae aging, superoxide DHE fluorescence; at 10 µM, stronger effect = lower value.
The target of experiment [9] is Beta-adrenergic receptor kinase 1 (Homo sapiens) (UniProt P25098). Briefly: GRK2 binders displacing RNA aptamer, biochemical, validation, human GRK2, bead flow cytometry (AID 488806;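 active = aptamer binding inhibition above 30%, about 3 SD of noise from non-fluorescent compounds; inactive = inhibition at or below 30%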). Conditions: bead-bound GRK2, FAM-aptamer displacement, at 10 µM, stronger effect = higher value.
The target in experiment [10] is AP-2 complex subunit beta (Homo sapiens) (UniProt P63010). As to the kind of experiment: beta-arrestin/AP2 interaction blockers – biochemical, validation set, GST-AP2 beads, flow cytometry, pilot screen (AID 504541;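 active = inhibition above 54%, about 3 SD of non-fluorescent compounds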;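 also: AP2 carries R879A mutation and is captured from E. coli lysate; bead-bound FITC arrestin peptide fluorescence measuring arrestin peptide binding to AP2; 0% = DMSO wells and 100% = excess unlabeled arrestin peptide control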). Conditions: FITC arrestin peptide, at 10 µM, stronger effect = higher value, AP2 beta2 appendage fragment, R879A mutant.
Experiment [11] in a line: cytosolic pH regulators acting via V-ATPase – S. cerevisiae, pHLuorin, HTS validation (AID 504600; in the data active = response above about 15%;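 also: plate controls were DMSO for no effect and reference compound for full effect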). Conditions: V-ATPase proton transport, at 10 µM, stronger effect = higher value.
In experiment [12] the test system is anti-desmoglein-3 scFv antibody binding to human DSG3. As to the kind of experiment: blockers of pathogenic pemphigus antibody–desmoglein-3 binding – biochemical, validation compound set, bead-based, flow cytometry, pilot screen (AID 588368;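 active = binding below the plate cutoff, the plate median minus 3 SD, with a reading above zero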;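 also: signal is the median channel fluorescence of bead-bound GFP antibody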). The note with it: Protein G beads, DSG3-Fc, scFv-GFP binding, at 10 µM, stronger effect = lower value.
The nature of experiment [13]: Nile Red efflux blockade in pump-expressing yeast – validation compound set, multiplex, phenotypic, pilot screen (AID 588506).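 Also: Nile Red retained in cells so higher fluorescence means more efflux inhibition; 0 = negative control wells and 1 = enniatin B 25 µM full block.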 Conditions: S. cerevisiae pump-expressing triplex, Nile Red efflux flow cytometry; at 10 µM; stronger effect = higher value; the pumps come from Candida albicans.
For experiment [14], the target named is ATP-binding cassette sub-family B member 6 (Homo sapiens) (UniProt Q9NP58). Briefly: blockers of ABCB6-driven porphyrin uptake – K562-ABCB6 cells, flow cytometry, validation set, pilot screen (AID 588550;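 active = inhibition above the screen-wide mean plus 3 SD, about 51%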;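 also: 0% = DMSO wells and 100% = benzethonium chloride 70 µM positive control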). The note with it: K562-ABCB6 porphyrin accumulation, 1 h, at 10 µM, stronger effect = higher value.
The nature of experiment [15]: AML differentiation inducers, ER-HoxA9 marrow cells – cell-based, GFP/MAC1 double positive, flow cytometry, validation set, primary screen (AID 588685;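 active = differentiation response of at least 50%, scaled between solvent and reference control, from cells with both markers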;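 also: compound exposure lasts four days before antibody staining and flow analysis; 0% = DMSO wells and 100% = 5 µM fulvestrant positive control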). Conditions: stronger effect = higher value, normalized: vehicle 0, fulvestrant 100.

Inconclusive results are not listed. Activity calls are given as the source filed them.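 The calls were made as follows, unless noted: active = efflux inhibition above 0.42, the validation set average plus 4 SD; inconclusive = no clear call, values can overlap the other calls; inactive = the rest.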

Integrin beta-1 (Homo sapiens) + Integrin alpha-4 (Homo sapiens), sequence (P05556 whole entry, looked up): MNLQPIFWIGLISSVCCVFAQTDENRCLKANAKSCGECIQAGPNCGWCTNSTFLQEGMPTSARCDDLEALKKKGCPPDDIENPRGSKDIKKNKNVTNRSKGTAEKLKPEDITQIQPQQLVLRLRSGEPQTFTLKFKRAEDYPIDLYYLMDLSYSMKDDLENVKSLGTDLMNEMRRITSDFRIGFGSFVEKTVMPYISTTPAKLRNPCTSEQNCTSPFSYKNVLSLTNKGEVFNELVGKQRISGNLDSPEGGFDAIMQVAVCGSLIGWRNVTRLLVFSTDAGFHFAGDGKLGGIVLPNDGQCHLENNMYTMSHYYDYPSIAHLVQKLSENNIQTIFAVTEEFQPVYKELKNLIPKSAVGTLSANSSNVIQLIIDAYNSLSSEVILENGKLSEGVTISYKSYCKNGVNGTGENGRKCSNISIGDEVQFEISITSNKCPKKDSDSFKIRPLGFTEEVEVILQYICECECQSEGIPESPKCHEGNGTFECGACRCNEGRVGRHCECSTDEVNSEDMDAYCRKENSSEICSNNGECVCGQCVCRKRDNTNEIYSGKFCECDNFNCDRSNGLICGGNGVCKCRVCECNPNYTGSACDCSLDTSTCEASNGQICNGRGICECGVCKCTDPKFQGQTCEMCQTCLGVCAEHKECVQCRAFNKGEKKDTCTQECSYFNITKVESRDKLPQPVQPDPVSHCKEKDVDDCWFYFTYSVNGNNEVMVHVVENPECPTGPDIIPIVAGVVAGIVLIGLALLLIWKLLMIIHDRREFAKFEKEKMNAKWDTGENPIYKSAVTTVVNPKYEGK
Integrin beta-1 (Homo sapiens) + Integrin alpha-4 (Homo sapiens), sequence (P13612 whole entry, looked up): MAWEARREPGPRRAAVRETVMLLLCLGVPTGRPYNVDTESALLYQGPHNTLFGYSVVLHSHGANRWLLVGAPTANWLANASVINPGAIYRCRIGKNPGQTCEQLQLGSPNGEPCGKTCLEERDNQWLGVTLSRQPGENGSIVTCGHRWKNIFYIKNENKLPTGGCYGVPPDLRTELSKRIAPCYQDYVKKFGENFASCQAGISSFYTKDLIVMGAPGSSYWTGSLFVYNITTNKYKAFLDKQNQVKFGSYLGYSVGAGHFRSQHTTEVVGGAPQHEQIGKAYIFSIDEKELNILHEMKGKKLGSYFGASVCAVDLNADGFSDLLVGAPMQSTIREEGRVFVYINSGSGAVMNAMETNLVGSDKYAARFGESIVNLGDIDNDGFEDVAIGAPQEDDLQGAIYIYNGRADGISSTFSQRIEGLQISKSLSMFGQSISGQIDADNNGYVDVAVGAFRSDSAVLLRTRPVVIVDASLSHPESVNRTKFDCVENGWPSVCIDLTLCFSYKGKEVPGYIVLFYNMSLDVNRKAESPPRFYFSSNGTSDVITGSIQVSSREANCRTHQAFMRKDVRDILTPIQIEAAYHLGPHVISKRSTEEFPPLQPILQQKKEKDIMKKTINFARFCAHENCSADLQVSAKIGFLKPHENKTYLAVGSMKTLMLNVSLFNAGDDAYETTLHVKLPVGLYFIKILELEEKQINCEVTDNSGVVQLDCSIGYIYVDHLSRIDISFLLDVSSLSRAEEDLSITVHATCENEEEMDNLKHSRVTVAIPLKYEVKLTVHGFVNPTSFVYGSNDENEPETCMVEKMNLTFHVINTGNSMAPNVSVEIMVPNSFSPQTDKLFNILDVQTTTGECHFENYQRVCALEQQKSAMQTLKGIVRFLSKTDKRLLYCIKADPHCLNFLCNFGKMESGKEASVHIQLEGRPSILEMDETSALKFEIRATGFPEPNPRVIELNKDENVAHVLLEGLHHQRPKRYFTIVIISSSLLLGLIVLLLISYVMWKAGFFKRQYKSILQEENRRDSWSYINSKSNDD
AP-2 complex subunit beta (Homo sapiens), sequence (P63010 whole entry, looked up, the tested form may be a part, one chain of several): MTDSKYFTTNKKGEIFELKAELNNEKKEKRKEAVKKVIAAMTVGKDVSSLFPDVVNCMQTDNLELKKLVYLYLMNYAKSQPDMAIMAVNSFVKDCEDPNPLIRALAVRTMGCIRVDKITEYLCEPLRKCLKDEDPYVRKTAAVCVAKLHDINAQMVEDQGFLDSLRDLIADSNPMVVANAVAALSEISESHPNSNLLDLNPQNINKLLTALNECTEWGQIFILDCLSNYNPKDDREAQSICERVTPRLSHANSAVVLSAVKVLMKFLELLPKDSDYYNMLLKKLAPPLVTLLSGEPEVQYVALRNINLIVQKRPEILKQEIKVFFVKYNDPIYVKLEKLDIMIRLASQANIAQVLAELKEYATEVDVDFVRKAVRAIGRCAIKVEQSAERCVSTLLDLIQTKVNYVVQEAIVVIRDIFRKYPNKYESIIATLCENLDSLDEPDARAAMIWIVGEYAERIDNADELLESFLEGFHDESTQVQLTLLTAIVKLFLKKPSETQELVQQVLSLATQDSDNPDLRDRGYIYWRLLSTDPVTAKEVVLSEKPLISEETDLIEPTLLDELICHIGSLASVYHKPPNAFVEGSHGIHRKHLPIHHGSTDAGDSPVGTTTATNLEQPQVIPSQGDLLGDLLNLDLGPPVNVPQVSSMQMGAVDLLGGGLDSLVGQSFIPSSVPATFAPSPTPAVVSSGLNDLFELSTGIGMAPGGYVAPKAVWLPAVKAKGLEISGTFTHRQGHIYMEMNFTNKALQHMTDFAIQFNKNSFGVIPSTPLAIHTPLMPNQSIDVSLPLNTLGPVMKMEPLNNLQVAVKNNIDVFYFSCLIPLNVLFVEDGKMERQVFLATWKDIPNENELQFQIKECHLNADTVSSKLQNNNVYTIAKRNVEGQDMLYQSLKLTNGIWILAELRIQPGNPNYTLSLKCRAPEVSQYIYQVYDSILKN
Beta-adrenergic receptor kinase 1 (Homo sapiens), sequence (P25098 whole entry, looked up): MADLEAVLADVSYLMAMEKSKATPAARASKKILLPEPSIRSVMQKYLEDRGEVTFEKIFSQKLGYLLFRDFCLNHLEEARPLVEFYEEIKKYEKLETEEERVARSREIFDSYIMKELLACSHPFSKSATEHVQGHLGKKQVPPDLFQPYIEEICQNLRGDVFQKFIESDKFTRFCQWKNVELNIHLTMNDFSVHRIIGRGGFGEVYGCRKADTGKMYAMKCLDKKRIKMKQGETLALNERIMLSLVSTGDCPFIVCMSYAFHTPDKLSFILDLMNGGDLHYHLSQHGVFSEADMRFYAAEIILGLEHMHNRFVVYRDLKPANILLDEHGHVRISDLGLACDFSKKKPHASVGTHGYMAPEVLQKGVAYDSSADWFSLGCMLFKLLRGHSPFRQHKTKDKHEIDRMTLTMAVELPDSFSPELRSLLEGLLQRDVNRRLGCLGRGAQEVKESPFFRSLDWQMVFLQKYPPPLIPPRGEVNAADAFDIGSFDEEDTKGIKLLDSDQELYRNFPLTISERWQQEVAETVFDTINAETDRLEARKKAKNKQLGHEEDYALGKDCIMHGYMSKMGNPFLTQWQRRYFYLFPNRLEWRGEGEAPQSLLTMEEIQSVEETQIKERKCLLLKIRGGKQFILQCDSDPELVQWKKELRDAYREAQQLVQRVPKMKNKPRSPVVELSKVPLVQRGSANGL
ATP-binding cassette sub-family B member 6 (Homo sapiens), sequence (Q9NP58 whole entry, looked up): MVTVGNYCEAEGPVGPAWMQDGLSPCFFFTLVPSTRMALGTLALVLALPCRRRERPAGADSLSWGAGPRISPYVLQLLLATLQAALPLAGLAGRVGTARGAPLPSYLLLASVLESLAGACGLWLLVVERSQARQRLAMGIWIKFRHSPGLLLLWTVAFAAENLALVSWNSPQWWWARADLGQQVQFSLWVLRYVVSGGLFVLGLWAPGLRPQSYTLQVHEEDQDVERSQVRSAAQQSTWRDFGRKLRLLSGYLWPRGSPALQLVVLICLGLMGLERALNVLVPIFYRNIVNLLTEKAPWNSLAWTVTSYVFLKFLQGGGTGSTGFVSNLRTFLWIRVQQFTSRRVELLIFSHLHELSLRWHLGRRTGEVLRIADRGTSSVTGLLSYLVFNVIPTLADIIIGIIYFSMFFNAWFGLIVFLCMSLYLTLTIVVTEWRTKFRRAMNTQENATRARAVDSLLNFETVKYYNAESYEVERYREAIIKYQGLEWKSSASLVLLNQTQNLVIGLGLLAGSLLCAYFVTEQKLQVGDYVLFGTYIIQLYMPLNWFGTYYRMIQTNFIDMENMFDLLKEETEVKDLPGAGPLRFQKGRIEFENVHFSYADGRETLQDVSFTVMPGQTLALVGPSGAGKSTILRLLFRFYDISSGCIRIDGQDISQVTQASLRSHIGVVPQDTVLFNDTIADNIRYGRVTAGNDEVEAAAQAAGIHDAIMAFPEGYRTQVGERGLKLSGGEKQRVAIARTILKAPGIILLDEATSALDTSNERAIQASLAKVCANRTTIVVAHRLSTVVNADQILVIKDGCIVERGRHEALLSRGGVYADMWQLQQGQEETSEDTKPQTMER

Turning to `C[N+]12CCCCC1C(COC(=O)c1ccc3c(c1)OCO3)CCC2` (stereo not given), the percent of DMSO control GFP in experiment [1] is 97.6% (inactive). Besides, the GFP response vs DMSO in experiment [2] is 96.9% (inactive); in experiment [4] it was 85.3% (inactive). Besides, the percent response of DMSO control in [3] was 97.9% (inactive). Moreover, the GFP response, % of DMSO in [5] is 93.9% (inactive). Moreover, the double positive events in experiment [6] worked out at 62%. Moreover, the vesicle binding response in experiment [6] is 116% (inactive). Moreover, the figures for the inhibition in [7], in experiment [10] and in experiment [14] were 10.9% (inactive), -3.8% (inactive) and 12% (inactive), respectively. The superoxide response (% of plate) in experiment [8] was 99.1% (inactive). For the same compound, the aptamer binding inhibition in experiment [9] was 5% (inactive). In addition, the response in experiment [11] was 1.26% (inactive). In addition, the binding (% of control) in [12] is 96.7% (inactive). For the same compound, the efflux inhibition (fraction of control) in [13] is 0.14 (inactive). Moreover, the differentiation response in experiment [15] is -19.6% (inactive).

As for `O=C(CC(C(=O)O)c1c[nH]c2ccccc12)c1ccccc1` (stereo not given), the percent of DMSO control GFP in [1] is 101% (inactive). Also, the results for the GFP response vs DMSO in experiment [2] and in [4] were 109% (inactive) and 103% (inactive), respectively. In addition, the percent response of DMSO control in experiment [3] is 98.8% (inactive). In addition, in experiment [5], the GFP response, % of DMSO is 96.3% (inactive). In addition, the double positive events in experiment [6] worked out at 58.5%. In addition, the vesicle binding response in [6] is 147% (inactive). The inhibition was 10% (inactive) in [7], 11.2% (inactive) in experiment [10] and 3% (inactive) in experiment [14]. Also, the superoxide response (% of plate) in [8] is 92.2% (inactive). The aptamer binding inhibition in experiment [9] was 4% (inactive). Besides, the response in [11] was -1.72% (inactive). Further, in experiment [12], the binding (% of control) was 102% (inactive). For the same compound, in experiment [13], the efflux inhibition (fraction of control) was 0.03 (inactive). For the same compound, the differentiation response in [15] is -5.05% (inactive).

For the compound `CCOC(=O)C1=C(N)Oc2c(oc(CO)cc2=O)C1c1ccc(F)c(F)c1` (stereo not given), the percent of DMSO control GFP in [1] is 99.1% (inactive). Moreover, the GFP response vs DMSO in experiment [2] was 101% (inactive); in [4], 94.3% (inactive). The percent response of DMSO control in experiment [3] is 99.8% (inactive). The GFP response, % of DMSO in experiment [5] was 97.3% (inactive). This compound came in with a double positive events in experiment [6] of 56.7%. Moreover, the vesicle binding response in experiment [6] was 213% (inactive). The inhibition is 9.09% (inactive) in [7], 42.8% (inactive) in [10] and 2% (inactive) in [14]. Further, the superoxide response (% of plate) in [8] was 98% (inactive). The aptamer binding inhibition in [9] is 1% (inactive). Further, the response in [11] was -11.2% (inactive). In addition, the binding (% of control) in [12] was 104% (inactive). The efflux inhibition (fraction of control) in [13] is 0.03 (inactive). The differentiation response in experiment [15] was -18% (inactive).

For the compound `CN(Cc1ccccc1)CC(O)COc1ccc(CNCc2cccnc2)cc1` (stereo not given), in [1], the percent of DMSO control GFP is 101% (inactive). Besides, the GFP response vs DMSO in experiment [2] was 102% (inactive); in experiment [4], 91.3% (inactive). Moreover, the percent response of DMSO control in experiment [3] is 103% (inactive). In addition, the GFP response, % of DMSO in experiment [5] was 100% (inactive). In addition, in experiment [6], the double positive events was determined as 56.7%. Moreover, the vesicle binding response in experiment [6] was 211% (inactive). Further, the inhibition in [7] is -1.17% (inactive); in experiment [10], -7.34% (inactive); in experiment [14] it was 9% (inactive). In addition, in experiment [8], the superoxide response (% of plate) is 93.8% (inactive). Further, the aptamer binding inhibition in experiment [9] is -6% (inactive). The response in experiment [11] was 2.19% (inactive). In addition, the binding (% of control) in experiment [12] is 105% (inactive). Besides, the efflux inhibition (fraction of control) in experiment [13] was -0.16 (inactive). In addition, the differentiation response in experiment [15] is 24% (inactive).

As to `COc1cccc(OCc2cc(C3Nc4ccccc4C(=O)N3Cc3ccco3)ccc2OC)c1` (stereo not given), the percent of DMSO control GFP in experiment [1] is 106% (inactive). Further, the results for the GFP response vs DMSO in [2] and in [4] were 99.9% (inactive) and 92.3% (inactive), respectively. In addition, in experiment [3], the percent response of DMSO control was 104% (inactive). Further, the GFP response, % of DMSO in experiment [5] is 88.9% (inactive). Also, the double positive events in [6] is 53.2%. Besides, the vesicle binding response in experiment [6] was 127% (inactive). The results for the inhibition in experiment [7], in experiment [10] and in [14] were 3.49% (inactive), -4.8% (inactive) and 3% (inactive), respectively. Besides, the superoxide response (% of plate) in experiment [8] is 99.1% (inactive). In addition, the aptamer binding inhibition in experiment [9] is 4% (inactive). Further, the response in [11] was 0% (inactive). Further, the binding (% of control) in experiment [12] is 96.5% (inactive). In addition, the efflux inhibition (fraction of control) in [13] was 0.03 (inactive). In addition, the differentiation response in experiment [15] is -9.89% (inactive).
